Screens (PubChem)
Most compounds without a hit are left out; they make up all but 8% or so of the library.
Marburg entry inh: Marburg virus entry inhibition; AID 540276; 1.8% of 300,000 active; Marburg virus pseudotyped entry inhibition, cell reporter; Potency, µM (top dose mostly 37.8 µM), for inactives: at the highest dose activity change, negative = inhibition, most hits filed as inhibitors; calls by dose curve; tested in HEK293 cells; note: potency is the fitted concentration of half-maximal effect; % is set by controls: 0 for no effect and ±100 for the full control effect
FMDV antiviral: foot and mouth disease virus antiviral activity; FMDV antiviral cell-based qHTS; Potency, µM (doses to about 57.9 µM), for the others: top-dose activity change, negative = inhibition, most hits filed as inhibitors; 1.2% of 410,000 active; AID 1159524; calls by dose curve; tested in HEK293T cells; note: read-out not given here; potency is the fitted concentration of half-maximal effect; % is set by controls: 0 for no effect and ±100 for the full control effect; nearly all actives have a fitted effect of over 45% in size
LASV entry inh: blocks Lassa virus binding to or entry into cells; Lassa virus pseudotype entry inhibition, cell reporter; Potency, µM (doses to about 37.9 µM), without a hit: at the top dose activity change, negative = inhibition, most hits filed as inhibitors; 1.2% of 300,000 active; AID 540256; calls by dose curve; tested in HEK293 cells; note: potency is the fitted concentration of half-maximal effect; % is set by controls: 0 for no effect and ±100 for the full control effect; nearly all actives have a fitted effect of over 50% in size
SARS PLpro yeast: inhibitors of SARS-CoV papain-like protease in yeast | Potency, µM (series often up to 32.9 µM), for inactives: top-dose activity, positive = growth rescue, actives largely listed as activators | 0.19% of 330,000 active | S. cerevisiae expressing SARS-CoV PLpro, growth rescue; calls by dose curve; note: potency is the fitted concentration of half-maximal effect; 0% is about no effect; nearly all actives have a fitted effect of over 55% in size
HCV inhibitor: blocks hepatitis C virus; Potency, µM (doses to about 41.8 µM), without a hit: top-dose activity change, negative = inhibition, actives largely listed as inhibitors; Huh7.5.1 HCVcc-Cre infection, luciferase reporter, 44 h; AID 651820; 3.4% of 340,000 active; active = well fitted inhibition curve with a large enough effect; inconclusive = small, poorly fitted or top-dose-only effect, or another doubt; inactive = no such curve, though single readings can be large or run the other way; note: potency is the fitted concentration of half-maximal effect; % is set by controls: 0 for no effect and ±100 for the full control effect
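Whole-lifecycle infectious HCVcc-Cre system; cells 1,000/well, compound then virus (~0.5 moi) added 4 h after plating, 44 h culture. Luciferase read 15 sec following 15 min substrate incubation, room temp.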
HCMV inh: human cytomegalovirus inhibition; activity change, negative = inhibition, % at 57.5 µM; HFF cells, HCMV-luciferase reporter, 72 h; hits give low values; 4.5% of 410,000 active; in the data active = activity change below about -60%; inconclusive = no clear call, values can overlap the other calls; inactive = above about -39%; note: % is set by controls: 0 for no effect and ±100 for the full control effect
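After 16 h attachment at 37C, HFF cells received test compound and HCMV-luciferase (1 PFU/cell); reporter luminescence read 72 h later, data normalized against buffer-only and known inhibitor Salinomycin.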
* = called active by the depositor; ? = inconclusive; . = no result shown; [ ] = dose if it differs, or a comment.

SMILES	Marburg entry inh	FMDV antiviral	LASV entry inh	SARS PLpro yeast	HCV inhibitor	HCMV inh
CCCN(CCC)Cc1c(C(=O)N/N=C/C(C)=C\c2ccco2)nnn1-c1nonc1N	4.47µM*	13.0%	?	-3.8%	8.91µM*	?
COc1ccc(/C=C2\SC(=S)N(CCC(=O)Nc3ccc(C(=O)O)cc3)C2=O)cc1OC	-0.6%	22.2%	?	2.7%	20.0%	.
COC(=O)c1cccnc1-n1c(=O)c2cccnc2n(Cc2ccc(Cl)cc2)c1=O	1.5%	-7.5%	-3.2%	1.1%	10.0%	10.9
Cc1ccc(NC(=O)CNc2cccc(Br)c2)cc1S(=O)(=O)N1CCOCC1	.	-25.9%	.	.	?	-26.5
CNc1nc(-c2ccc3c(c2)CCN3C(=O)c2cccc(F)c2)cs1	.	-22.4%	.	-11.2%	11.2µM*	-9.7
CC(c1ccccc1C(O)(c1ccccc1)c1ccccc1)N(C)C (stereo not given)	-6.8%	-13.7%	-17.1%	3.2%	6.3%	-68.8*
COc1ccc(CNC(=O)Cn2c(=O)oc3cc(S(=O)(=O)N4CCC(C)CC4)ccc32)cc1	7.08µM*	-14.1%	?	.	.	-0.9
CSC1=C(C#N)[C@H](c2ccc(C)s2)CC(=O)N1	-0.4%	.	.	.	.	.
COc1ccc(C(=O)NCCN(C)C)c2nc3ccccc3cc12	1.26µM*	-11.1%	?	.	?	-99.7*
CC(C)N(Cc1nc(-c2ccccc2)no1)C(=O)COc1ccccc1	.	-1.5%	.	-0.7%	-10.2%	-3.0
COc1cc(F)ccc1-c1cc(C(=O)Nc2ccc(C)c(NS(C)(=O)=O)c2)[nH]n1	.	25.1µM*	.	.	.	-38.5
COc1ccccc1OCC(=O)N(Cc1nc(-c2ccccc2)no1)C(C)C	?	-2.1%	7.94µM*	-3.0%	3.16µM*	-5.3
CCOC(=O)N1CCN(c2ncnc3c2[nH]c2ccc(F)cc23)CC1	?	14.1µM*	6.0%	1.6%	8.91µM*	-81.0*
CCN(Cc1ccc(NC(C)=O)cc1)CC1CCCN(CCc2cccc(OC)c2)C1 (stereo not given)	.	?	.	0.5%	?	-25.8
Cc1ccc(NC(=O)Nc2ccc3c(c2)nc(C)n3C)cc1	11.2µM*	5.7%	?	-0.4%	?	67.1
Cc1ccc(-c2cc3c(nn2)-c2ccccc2C3=O)cc1	.	10µM*	.	-4.3%	-2.0%	0.0
Cc1cccc(C)c1NC(=O)CCCn1c(=O)c2cccn2c2ccccc21	.	-17.6%	6.2%[46.1 µM]	.	.	?
O=C(CNc1cc(S(=O)(=O)N2CCOCC2)ccc1N1CCOCC1)Nc1cccc(C(F)(F)F)c1	13.2%[46.1 µM]	-10.3%	?	-6.9%	8.1%	0.7
CC(=O)N1CCc2cc(CNS(=O)(=O)c3ccccc3C(F)(F)F)ccc21	.	16.3%	-0.7%[46.1 µM]	.	.	-92.8*
Nn1c(-c2ccc(F)cc2)nc2ccccc2c1=O	.	-2.5%	.	-0.6%	8.2%	-22.7
CCN(CC)c1ccc(/C=N/N(c2ccccc2)c2ccccc2)c(O)c1	?	?	?	-24.1%	-3.1%	-20.5
CCOC(=O)N1CCN(C(=O)c2cc3c(s2)-c2ccccc2OC3)CC1	.	-7.4%	.	-7.0%	9.4%	-16.0
CN(C)c1cccc(CNc2nccc3[nH]c(-c4ccc(F)c(F)c4)nc23)c1	.	.	.	.	.	0.2
Cc1sc2ncnc(NCc3cccs3)c2c1C	-15.0%	14.1µM*	-9.6%	-0.6%	10µM*	-91.9*
Oc1cccc2ccc(Nc3ccccn3)nc12	?	0.0%	23.1µM*	-21.6%	1.12µM*	-103.3*
SMILES	Marburg entry inh	FMDV antiviral	LASV entry inh	SARS PLpro yeast	HCV inhibitor	HCMV inh
O=C(N[C@H]1CC[C@@]23CCCN2C(=O)CCC[C@H]3[C@H]1Cc1ccccc1)c1ccccc1	.	.	.	.	.	6.4
S=C(Nc1ccc(Cl)c(Cl)c1)NC1CCCCC1	?	18.9%	-19.0%	-32.7%	?	-98.9*
CCc1nc2ccc(C(=O)Nc3ccc(OC)c(OC)c3)cn2c1N(C)Cc1cccs1	.	-5.7%	.	.	.	-79.0*
CC1CCN(S(=O)(=O)c2ccc3c(c2)oc(=O)n3CC(=O)N2c3ccccc3CC2C)CC1 (stereo not given)	2.7%	0.0%	.	-6.4%	12.6µM*	41.8
C=CCNC(=O)Nc1ccc(F)c(Cl)c1	.	20.3%	.	0.9%	-5.0%	-94.3*
CCOC(=O)c1c(C)oc2ncnc(Nc3cc(C)cc(C)c3)c12	.	-12.0%	12.3%[46.1 µM]	.	.	-6.6
CCc1ccc(Nc2n[n+](-c3ccccc3)c(-c3ccc(SC)cc3)s2)cc1	.	-3.6%	.	-2.2%	-25.5%	-65.0*
Cc1cccc(OCC(=O)Nc2c(C(=O)N3CCN(c4ccccc4)CC3)oc3ccccc23)c1	0.8%[46.1 µM]	47.3%	-11.3%[46.1 µM]	.	.	-33.0
Clc1ccc(NNc2ccnc3cc(Cl)ccc23)cc1	?	9.2%	-3.4%	-2.0%	-13.0%	-69.4*
COc1ccc(Cl)cc1NC(=O)CN(C)C(=O)C1CC(=O)N(Cc2ccc(C)cc2)C1 (stereo not given)	-0.8%[46.1 µM]	-7.7%	2.7%	.	31.6µM*	-4.4
CCN(CC)CC(=O)N1c2ccccc2Oc2c(c(=O)n(C)c(=O)n2C)C1c1cccc([N+](=O)[O-])c1 (stereo not given)	-12.2%[46.1 µM]	8.2%	1.1%[46.1 µM]	1.0%	-6.8%	43.2
Cc1ccc(NC(=O)CCCN2C(=O)COc3ccc(C)cc32)c(Cl)c1	6.3%[46.1 µM]	-21.0%	-3.0%[46.1 µM]	.	.	11.3
CCc1[nH]nc(C(=O)NC2CCCc3c2cnn3-c2cc(C)cc(C)c2)c1C (stereo not given)	3.55µM*	27.1%	?	-4.5%	-7.8%	?
CCCn1c(N)c(C(=O)CSc2nnc(Cc3ccccc3)o2)c(=O)n(C)c1=O	?	?	?	7.9%	10µM*	-32.3
CC(=O)N1c2ccccc2CC1C(=O)N1CCN(c2cccc(C)c2C)CC1 (stereo not given)	.	0.0%	-18.8%[46.1 µM]	.	.	7.5
COCc1c(C(=O)N2CCN(C(C)C)CC2)cnn1-c1nccc(-c2cc(C)sc2C)n1	.	-9.6%	.	.	.	.
Cc1ccc(C(=O)CCS(=O)(=O)c2ccc(F)cc2)cc1	.	6.3%	.	-3.9%	?	-98.9*
COc1cc(/C=C2/SC(=S)N(Cc3ccccc3)C2=O)ccc1OS(C)(=O)=O	.	8.4%	.	0.8%	?	-68.9*
Cc1ccc(NC(=O)/C(C#N)=C(\N)C(Cl)(Cl)Cl)nc1	-20.0%[46.1 µM]	-67.2%	?	-4.6%	10µM*	.
Cc1nnc(SCc2nc(-c3ccc(Cl)cc3)no2)n1-c1ccc(F)cc1	?	0.0%	0.5%[46.1 µM]	.	.	-35.5
Cc1nc(-c2ccc(F)cc2)sc1CCNC(=O)c1ccco1	.	28.7%	?	.	.	34.3
Cc1nc2cnc(N3CCNCC3)nc2n(-c2ccccc2)c1=O	.	0.0%	.	.	.	.
Cc1ccc(NC(=O)Cn2cc(C(=O)C3CCCCC3)c3ccccc32)cc1	-18.2%[46.1 µM]	-13.9%	-3.7%[46.1 µM]	.	.	10.8
COc1ccc(Nc2nccc3[nH]c(-c4cccc(F)c4)cc23)cc1	.	.	.	.	.	-33.9
